# Compound activity deposited in PubChem by Sanford-Burnham Center for Chemical Genomics.
# NALP1 yeast inh: NALP1 inflammasome inhibitors in reconstituted yeast, colorimetric, S. cerevisiae, triplicate retest; S. cerevisiae NALP1/ASC/caspase-1 growth, X-gal OD620, 72 h; inhibition, % at 10 µM; actives 0.61% (n = 280,000); AID 2071, 2009; in the data active means inhibition mostly above about 24%, no sharp cut-off; inactive means mostly below about 32%
# NLRP3 yeast inh: NALP3 inflammasome inhibitors in reconstituted yeast, primary screen, luminescence, uHTS; AID 2825, 2010; Yeast reconstituted NLRP3/ASC/caspase-1, beta-gal luminescence, 24 h; actives 0.39% (n = 330,000); inhibition, % at 10 µM;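 active means inhibition of 50% or more; inactive means inhibition below 50%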;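 further: plate controls were induced DMSO wells for no effect and uninduced yeast grown without galactose for full effect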
# tim10-1 inh: growth inhibitors of tim10-1 mutant yeast, primary screen, luminescence, uHTS. S. cerevisiae tim10-1 ts strain growth, BacTiter-Glo, 24 h. inhibition, % at 20 µM. actives 2.2% (n = 330,000). AID 463190, 2010;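 active means inhibition of at least 40%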;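 further: mutant grown at 25 °C; 0% = DMSO wells with yeast and 100% = wells holding no yeast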
# TIM10 inh: growth inhibitors of isogenic TIM10 control yeast, primary screen, counter-screen for tim10-1 yeast inhibitor project, luminescence, uHTS. S. cerevisiae TIM10 strain growth, BacTiter-Glo luminescence, 24 h. inhibition, % at 10 µM. actives 1.4% (n = 330,000). AID 463195, 2010;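 active means inhibition of 40% or more at the single tested concentration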;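 further: wild-type TIM10 isogenic control strain grown at permissive 25 °C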
# tim23-1 inh: growth inhibitors of tim23-1 mutant yeast, primary screen, luminescence, uHTS | S. cerevisiae tim23-1 growth, BacTiter-Glo luminescence, 24 h | inhibition, % at 20 µM | actives 1.3% (n = 330,000);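 active means growth inhibition of the mutant yeast at or above 50%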;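 further: temperature-sensitive mutant grown at 25 °C; plate controls were DMSO-treated mutant yeast for no effect and medium wells lacking yeast for full effect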
# tim10-1 conf: growth inhibitors of tim10-1 mutant yeast, confirmation, single concentration, luminescence, S. cerevisiae | inhibition, % at 20 µM | actives 56% (n = 7,400) | shares compounds with tim10-1 inh | S. cerevisiae tim10-1 ts strain growth, BacTiter-Glo, 24 h;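 active means inhibition of yeast growth at or above a set limit in either of two repeat tests at 20 µM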;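 further: tim10-1 mutant grown at permissive 25 °C to find synthetic lethal compounds; 0% = DMSO yeast wells and 100% = medium wells without yeast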
# Active calls of the source: *; / = not tested or not shown. Rows were chosen to be rich in hits. Some 4.1% of all compounds tested hit in one or more screens of this group.
SMILES,NALP1 yeast inh,NLRP3 yeast inh,tim10-1 inh,TIM10 inh,tim23-1 inh,tim10-1 conf
C/C(CC(=O)Nc1ccc(N(C)C)cc1)=N\NC(=O)c1ccccn1,-13,19,49*,20,22,32*
Cc1ccccc1OCC(=O)NCCCNC(=O)c1ccco1,0,-10,-14,15,0,/
O=C(COn1nnc2ccc(Cl)cc21)NC12CC3CC(CC(C3)C1)C2,9,-10,40*,37,48,32*
CCOC(=O)c1sc2nc3c(cc2c1N)COC(C)(CC)C3 (stereo unspecified),-16,9,43*,34,31,28
CCCCc1ccc(NC(=S)NCC2CCCO2)cc1 (stereo unspecified),2,24,45*,34,26,34*
CCN(CC)CCN(C(=O)c1cc2ccccc2cc1OC)c1nc2ccc(F)cc2s1,25,31,57*,25,43,14
CCn1c(=S)sc2c(=O)n(-c3ccccc3)c(SC)nc21,-6,3,48*,37,42,49*
COc1ccc(/C=C/C(=O)c2cc(Cl)ccc2O)c(OC)c1,-1,14,19,23,32,/
O=[N+]([O-])c1ccc2nc(CN3CCCCC3)[nH]c2c1,-4,2,-12,11,-1,/
Cc1ccc(Cl)cc1N1CCN(C(=O)c2ccc(CS(=O)Cc3ccc(Cl)cc3)o2)CC1 (stereo unspecified),7,1,45*,2,3,-20
CSc1nc(C)cc(SCC(=O)N/N=C/c2ccccc2)n1,12,3,11,4,11,/
COc1c(Cl)cnn(-c2ccccc2)c1=O,/,2,3,15,-3,/
COc1ccc(-c2cc(C(F)F)n3ncc(C(=O)N4CCc5ccccc5C4)c3n2)cc1,-10,12,41*,14,33,9
N#C/C(=C\c1cccnc1)c1nc2c(s1)CCCC2,-5,41,43*,20,13,32*
O=C(/C=C\c1ccco1)Nc1ccc(N2CCN(C(=O)c3ccccc3)CC2)cc1,15,16,42*,18,41,32*
Cc1cccc(Cc2cnc(N3C(=N)SC(c4ccccc4)C3=O)s2)c1 (stereo unspecified),/,5,44*,30,29,30*
O=C(/C=C/c1cccc(Cl)c1)OCc1cn2cc(Cl)ccc2n1,11,6,43*,20,28,29
CCOc1cc(NS(=O)(=O)c2ccc(NC(C)=O)cc2)c(OCC)cc1NC(=O)c1cccs1,13,-19,0,2,-3,/
COc1cc(/C=C(\C#N)c2nc3ccccc3s2)cc([N+](=O)[O-])c1O,-9,10,46*,15,29,29
Cc1cc(C)cc(N(CCC#N)C(=O)CSc2ncnc3sccc23)c1,/,8,0,1,22,/
C[C@H](NC(=O)c1ccc(Cl)cc1)C(=O)OCn1nnc2ccccc2c1=O,/,-8,-12,-29,7,/
O=C(NC1CCCC1)c1cccc(Cl)c1,-7,-10,-10,-2,8,/
O=C(CCCN1C(=O)C(c2ccccc2)Oc2cccnc21)NCCc1ccc(Cl)cc1 (stereo unspecified),10,14,9,9,3,/
CC(C)CN(C(=O)C(c1ccccc1)c1ccccc1)c1c(N)n(CC(C)C)c(=O)[nH]c1=O,17,8,5,6,6,/
CCOCCCNC(=O)C1CCCN(S(=O)(=O)c2ccc(-n3cnnn3)cc2)C1 (stereo unspecified),2,6,-12,0,-10,/
SMILES,NALP1 yeast inh,NLRP3 yeast inh,tim10-1 inh,TIM10 inh,tim23-1 inh,tim10-1 conf
O=[N+]([O-])c1ccc(N2CCCCCC2)c(S(=O)(=O)N2CCCCC2)c1,9,13,48*,19,45,30
CCC(CC)C(=O)Nc1cc(C)cc(C)c1,-4,-18,18,7,13,/
CC(Oc1cccc2ccccc12)C(=O)N/N=C/c1cccnc1 (stereo unspecified),23,13,44*,7,22,-3
CC1=CC(=O)C(C(C)=Nc2ccccc2Cl)C(=O)O1 (stereo unspecified),-34,-10,0,-8,17,/
CC(C)Cn1c(=O)c2c(nc3n2CCCN3Cc2ccccc2)n(C)c1=O,11,-8,42*,15,28,28
O=[N+]([O-])c1ccc(Sc2cccc3cccnc23)c([N+](=O)[O-])c1,11,1,56*,30,50,57*
Cn1c(CSc2nnc(SCc3ccccc3)s2)nc2ccccc21,-5,-3,56*,37,41,42*
CCC1Cc2c(nc(N)c3c(N)nc(N4CCCCC4)c(C#N)c23)O1 (stereo unspecified),-9,23,31,22,38,/
N#Cc1c(N)nc(SCC(=O)C23CC4CC(CC(C4)C2)C3)c(C#N)c1-c1ccc(Cl)cc1,19,15,45*,25,37,43*
CN=C(Nc1cc(Cl)ccc1Cl)SC1CC(=O)N(c2ccc(C(=O)OC)cc2)C1=O (stereo unspecified),/,35,44*,14,42,42*
COc1ccc(Nc2nc(N)c([N+](=O)[O-])c(NCCO)n2)cc1,/,10,9,16,18,/
COc1cccc(NC(=O)NCCc2ccc(Cl)cc2)c1,28,12,-11,6,11,/
Cc1nn(CCc2nc(-c3ccco3)cs2)c2[nH]c(=O)cc(C(F)(F)F)c12,5,14,-19,10,25,/
CC1CCC/C(=N\NC(=S)NCc2ccccc2)C1 (stereo unspecified),-6,13,41*,28,35,32*
Cc1ccnc(NC(=O)C2CCCN(c3ncnc4c3nc3n4CCCCC3)C2)c1 (stereo unspecified),10,6,45*,22,33,17
O=[N+]([O-])c1cccnc1N1CCC(c2cc(-c3ccc(Cl)cc3Cl)n[nH]2)CC1,10,17,37,32,26,/
COc1ccc(C(=O)ON=C2C=C(C)C(=O)C(C)=C2)cc1,-12,-6,48*,22,36,21
S=C(NCCCc1ccccc1)Nc1ccccc1,3,14,29,23,47,/
CCOC(=O)c1c(NC(=O)CSc2nnc(-c3ccco3)o2)sc(C)c1C,4,18,42*,22,24,17
O=C(Nc1ccccc1N1CCN(C(=O)c2ccc(Cl)cc2)CC1)c1cccc([N+](=O)[O-])c1,24,21,42*,20,32,13
Cc1csc(-c2coc3cc(O)cc(C)c3c2=O)n1,-14,30,43*,16,50,9
CCOC(=O)c1csc(NNC=O)n1,10,-6,7,8,16,/
